Where a name gives a salt, the structure may show the parent alone.
Tests used:
Assay in all cases: phenotypically active (imaging signature differs from DMSO and reproducible) at any of 0.3-9 uM (binary (1 = active, 0 = inactive)); higher = active
Conditions in all cases: treatment time: 24 h
[1] = tested on: A549-ACTB-RAB5A
In short: (§1)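 Four wells per concentration (0.3, 1, 3 or 9 µM) were treated for 24 h in each of fifteen gene-edited reporter lines from A549, HepG2 and WPMY1 cells, then imaged live. After normalising live-cell features to solvent control wells, deviation was defined as ≥3 of 4 wells lying past the 95th percentile of control Euclidean distances. Reproducibility was defined as a median replicate Pearson correlation above the 95th percentile of non-replicates. Both had to hold for phenotypic activity.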

[2] = tested on: A549-CANX-COX4
In short: as §1

[3] = tested on: A549-GM130-SQSTM1
In short: as §1

[4] = tested on: A549-TP53BP1-CLTA
In short: as §1

[5] = tested on: A549-TUBA1B-RELA
In short: as §1

[6] = tested on: HepG2-ACTB-RAB5A
In short: as §1

[7] = tested on: HepG2-CANX-COX4
In short: as §1

[8] = tested on: HepG2-GM130-SQSTM1
In short: as §1

[9] = tested on: HepG2-TP53BP1-CLTA
In short: as §1

[10] = tested on: HepG2-TUBA1B-RELA
In short: as §1

[11] = tested on: WPMY1-ACTB-RAB5A
In short: as §1

[12] = tested on: WPMY1-CANX-COX4
In short: as §1

[13] = tested on: WPMY1-GM130-SQSTM1
In short: as §1

[14] = tested on: WPMY1-TP53BP1-CLTA
In short: as §1

[15] = tested on: WPMY1-TUBA1B-RELA
In short: as §1

Measured: phenotypically active

CCC(NC(C)C)C(O)c1ccc(O)c(O)c1 (stereo not given) [isoetharine]
inactive: [1] 0 | [2] 0 | [3] 0 | [4] 0 | [5] 0 | [6] 0 | [7] 0 | [8] 0 | [9] 0 | [10] 0 | [11] 0 | [12] 0 | [13] 0 | [14] 0 | [15] 0

Nc1ncnc2c1ncn2[C@@H]1O[C@H](CO)C[C@H]1O [Cordycepin]
inactive: [1] 0 | [2] 0 | [3] 0 | [4] 0 | [5] 0 | [6] 0 | [7] 0 | [8] 0 | [9] 0 | [10] 0 | [11] 0 | [12] 0 | [13] 0 | [14] 0 | [15] 0

O=S(=O)(NCCSSCCNS(=O)(=O)c1cc(Cl)ccc1Cl)c1cc(Cl)ccc1Cl
inactive: [1] 0 | [2] 0 | [3] 0 | [4] 0 | [5] 0 | [6] 0 | [7] 0 | [8] 0 | [9] 0 | [10] 0 | [11] 0 | [12] 0 | [13] 0 | [14] 0 | [15] 0

CCCc1nc(C)c2c(C)nc3ccc(OC)nc3n12
inactive: [1] 0 | [2] 0 | [3] 0 | [4] 0 | [5] 0 | [6] 0 | [7] 0 | [8] 0 | [9] 0 | [10] 0 | [11] 0 | [12] 0 | [13] 0 | [14] 0 | [15] 0

C=C(C)[C@@H]1CC[C@]2(CO)CC[C@]3(C)[C@H](CC[C@@H]4[C@@]5(C)CC[C@H](O)C(C)(C)[C@@H]5CC[C@]43C)[C@@H]12 [Betulin]
inactive: [1] 0 | [2] 0 | [3] 0 | [4] 0 | [5] 0 | [6] 0 | [7] 0 | [8] 0 | [9] 0 | [10] 0 | [11] 0 | [12] 0 | [13] 0 | [14] 0 | [15] 0

O=c1[nH]cnc2[nH]ncc12 [Allopurinol]
inactive: [1] 0 | [2] 0 | [3] 0 | [4] 0 | [5] 0 | [6] 0 | [7] 0 | [8] 0 | [9] 0 | [10] 0 | [11] 0 | [12] 0 | [13] 0 | [14] 0 | [15] 0

C[C@@H]1O[C@@H](O[C@H]2C(=O)c3c(O)cc(O)cc3O[C@@H]2c2ccc(O)c(O)c2)[C@H](O)[C@H](O)[C@H]1O [Astilbin]
inactive: [1] 0 | [2] 0 | [3] 0 | [4] 0 | [5] 0 | [6] 0 | [7] 0 | [8] 0 | [9] 0 | [10] 0 | [11] 0 | [12] 0 | [13] 0 | [14] 0 | [15] 0

CC(C)[C@H]1CC[C@H](C(=O)N[C@H](Cc2ccccc2)C(=O)O)CC1 [nateglinide]
inactive: [1] 0 | [2] 0 | [3] 0 | [4] 0 | [5] 0 | [6] 0 | [7] 0 | [8] 0 | [9] 0 | [10] 0 | [11] 0 | [12] 0 | [13] 0 | [14] 0 | [15] 0

Cc1cc(/N=N/c2cc(S(=O)(=O)O)c(C)cc2C)c(N)cc1O [Ischemin sodium salt]
inactive: [1] 0 | [2] 0 | [3] 0 | [4] 0 | [5] 0 | [6] 0 | [7] 0 | [8] 0 | [9] 0 | [10] 0 | [11] 0 | [12] 0 | [13] 0 | [14] 0 | [15] 0

c1ccc2c(c1)CN1CCCC1=N2 [Desoxypeganine Hydrochloride]
inactive: [1] 0 | [2] 0 | [3] 0 | [4] 0 | [5] 0 | [6] 0 | [7] 0 | [8] 0 | [9] 0 | [10] 0 | [11] 0 | [12] 0 | [13] 0 | [14] 0 | [15] 0

CC1(C)CCC(C)(C)c2cc(C3(c4ccc(C(=O)O)cc4)OCCO3)ccc21
inactive: [1] 0 | [2] 0 | [3] 0 | [4] 0 | [5] 0 | [6] 0 | [7] 0 | [8] 0 | [9] 0 | [10] 0 | [11] 0 | [12] 0 | [13] 0 | [14] 0 | [15] 0

CCOc1ccccc1OCCN[C@H](C)Cc1ccc(OC)c(S(N)(=O)=O)c1 [tamsulosin]
inactive: [1] 0 | [2] 0 | [3] 0 | [4] 0 | [5] 0 | [6] 0 | [7] 0 | [8] 0 | [9] 0 | [10] 0 | [11] 0 | [12] 0 | [13] 0 | [14] 0 | [15] 0

CC(=O)/N=c1/sc(S(N)(=O)=O)nn1C [methazolamide]
inactive: [1] 0 | [2] 0 | [3] 0 | [4] 0 | [5] 0 | [6] 0 | [7] 0 | [8] 0 | [9] 0 | [10] 0 | [11] 0 | [12] 0 | [13] 0 | [14] 0 | [15] 0

C[C@H]1[C@H](C)CC[C@]2(C(=O)O[C@@H]3O[C@H](CO[C@@H]4O[C@H](CO)[C@@H](O[C@@H]5O[C@@H](C)[C@H](O)[C@@H](O)[C@H]5O)[C@H](O)[C@H]4O)[C@@H](O)[C@H](O)[C@H]3O)CC[C@]3(C)C(=CC[C@@H]4[C@@]5(C)C[C@@H](O)[C@H](O)[C@@](C)(CO)[C@@H]5CC[C@]43C)[C@H]12 [Asiaticoside]
inactive: [1] 0 | [2] 0 | [3] 0 | [4] 0 | [5] 0 | [6] 0 | [7] 0 | [8] 0 | [9] 0 | [10] 0 | [11] 0 | [12] 0 | [13] 0 | [14] 0 | [15] 0

COC(=O)[C@H]1[C@H]2C[C@H]3c4[nH]c5ccccc5c4CCN3C[C@@H]2CC[C@@H]1O [Corynanthine hydrochloride]
inactive: [1] 0 | [2] 0 | [3] 0 | [4] 0 | [5] 0 | [6] 0 | [7] 0 | [8] 0 | [9] 0 | [10] 0 | [11] 0 | [12] 0 | [13] 0 | [14] 0 | [15] 0

COC(=O)C1=C(C)NC(C)=C(C(=O)OC(C)C)C1c1cccc2nonc12 (stereo not given) [isradipine]
inactive: [1] 0 | [2] 0 | [3] 0 | [4] 0 | [5] 0 | [6] 0 | [7] 0 | [8] 0 | [9] 0 | [10] 0 | [11] 0 | [12] 0 | [13] 0 | [14] 0 | [15] 0

CCOC(=O)[C@H](CCc1ccccc1)N[C@@H](C)C(=O)N1[C@H](C(=O)O)C[C@@H]2CCC[C@@H]21 [ramipril]
inactive: [1] 0 | [2] 0 | [3] 0 | [4] 0 | [5] 0 | [6] 0 | [7] 0 | [8] 0 | [9] 0 | [10] 0 | [11] 0 | [12] 0 | [13] 0 | [14] 0 | [15] 0

CCOC(=O)[C@H](CCc1ccccc1)N[C@H]1CCc2ccccc2N(CC(=O)O)C1=O [benazepril]
inactive: [1] 0 | [2] 0 | [3] 0 | [4] 0 | [5] 0 | [6] 0 | [7] 0 | [8] 0 | [9] 0 | [10] 0 | [11] 0 | [12] 0 | [13] 0 | [14] 0 | [15] 0

Nn1nnc2ccccc21
inactive: [1] 0 | [2] 0 | [3] 0 | [4] 0 | [5] 0 | [6] 0 | [7] 0 | [8] 0 | [9] 0 | [10] 0 | [11] 0 | [12] 0 | [13] 0 | [14] 0 | [15] 0

CCCCN1C[C@H](O)[C@@H](O)[C@H](O)[C@H]1CO [Miglustat hydrochloride]
inactive: [1] 0 | [2] 0 | [3] 0 | [4] 0 | [5] 0 | [6] 0 | [7] 0 | [8] 0 | [9] 0 | [10] 0 | [11] 0 | [12] 0 | [13] 0 | [14] 0 | [15] 0

Source: the supplement of paper PMC7411054
